Reference: PubChem BioAssay (Tox21)
Values joined by “and” are separate entries in the source; they are usually repeats but may differ in a detail not shown here. Identical values can stand only once. The source holds several records for some structures; these can differ, active in one and inactive in another. Active and inactive are the calls of the source. A call without a number means that no potency is given here. Unless noted, calls follow the shape of the dose curve; as a rule, active = well fitted curve in the direction sought with a large enough effect in the repeat runs; inconclusive = weak or mixed curves; inactive = no such curve, though single readings can be large; an effect the other way counts as inactive or inconclusive.

Columns and labels:
[1] = qHTS assay to identify small molecule antagonists of the thyroid receptor (TR) signaling pathway - cell viability counter screen (AID 743064); also: nearly all actives have a fitted effect of over 50% in size; also: potency is read from the fitted curve at half-maximal effect
In short: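 Fluorescence from CellTiter-Fluor, added after 23.5 h exposure at 37 °C, reported viability of GH3.TRE-Luc cells co-treated with compound and 1 nM T3. Measured in the same wells as the luciferase TR readout.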

[2] = qHTS assay to identify small molecule antagonists of the thyroid receptor (TR) signaling pathway (AID 743065); also: nearly all actives have a fitted effect of over 55% in size; also: potency is read from the fitted curve at half-maximal effect; as to activity, negative = inhibition: series mostly up to about 70 µM
In short: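 GH3.TRE-Luc rat pituitary cells carrying two TR response elements driving luciferase were plated for 4 h, given compound plus 1 nM T3 (final), and incubated 23.5 h at 37 C. ONE-Glo luminescence measured reporter inhibition; CellTiter-Fluor fluorescence tracked cytotoxicity.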

[3] = test system: thyroid hormone receptor (rat, GH3 cells); test: qHTS assay to identify small molecule agonists of the thyroid receptor (TR) signaling pathway (AID 743066; calls by dose curve; also: potency is read from the fitted curve at half-maximal effect)
[4] = target: Estrogen receptor (Homo sapiens) (UniProt P03372); test: qHTS assay to identify small molecule antagonists of the estrogen receptor alpha (ER-alpha) signaling pathway (AID 743069; active = well fitted curve in the direction sought with a large enough effect in the signal ratio in the repeat runs, not every such curve was filed as active; inconclusive = weak or mixed curves, or effect the other way; inactive = no such curve, though single readings can be large or run the other way; the % refers to the signal ratio; also: potency is read from the fitted curve at half-maximal effect)
In short: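 HEK293 cells stably carrying an ER-alpha-UAS-bla beta-lactamase reporter were pre-cultured overnight in 2% charcoal-stripped FBS medium. Test compounds in DMSO were added together with 17beta-estradiol for 18 hr at 37C. Read-out was fluorescence after 2 hr with LiveBLAzer B/G FRET substrate at room temperature.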

[5] = qHTS assay to identify small molecule antagonists of the estrogen receptor alpha (ER-alpha) signaling pathway - cell viability counter screen (AID 743074; calls by dose curve; also: nearly all actives have a fitted effect of over 45% in size; also: potency is read from the fitted curve at half-maximal effect)
[6] = target: Estrogen receptor (Homo sapiens) (UniProt P03372); test: qHTS assay to identify small molecule agonists of the estrogen receptor alpha (ER-alpha) signaling pathway (AID 743075; calls by dose curve; also: potency is read from the fitted curve at half-maximal effect)
[7] = qHTS assay to identify small molecule antagonists of the estrogen receptor alpha (ER-alpha) signaling pathway using the BG1 cell line (AID 743080; calls by dose curve;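 also: BG1 cells stimulated with 17beta-estradiol alongside compound; nearly all actives have a fitted effect of over 25% in size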; also: potency is read from the fitted curve at half-maximal effect)
In short: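 Luminescence from a 4×ERE-luciferase reporter in BG1-Luc-4E2 cells served as read-out. Cells, pre-cultured 5 days in stripped-serum phenol-red-free medium, were exposed to compound with 17beta-estradiol co-stimulation for 21.5 h at 37 C.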

[8] = qHTS assay to identify small molecule antagonists of the estrogen receptor alpha (ER-alpha) signaling pathway using the BG1 cell line - cell viability counter screen (AID 743081);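 also: compound given together with 17beta-estradiol as the ER stimulus; series mostly up to about 70 µM; nearly all actives have a fitted effect of over 45% in size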
Aromatase (Homo sapiens) = Aromatase (Homo sapiens) (UniProt P11511); test: qHTS assay to identify aromatase inhibitors (AID 743083); also: nearly all actives have a fitted effect of over 55% in size; also: potency is read from the fitted curve at half-maximal effect; as to activity, negative = inhibition: series mostly up to about 70 µM
[9] = qHTS assay to identify aromatase inhibitors - cell viability counter screen (AID 743084);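 also: cells stimulated with testosterone during compound exposure; nearly all actives have a fitted effect of over 55% in size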; also: potency is read from the fitted curve at half-maximal effect
[10] = qHTS assay to identify small molecule that activate the aryl hydrocarbon receptor (AhR) signaling pathway - cell viability counter screen (AID 743086);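 also: HepG2 liver cells carrying the AhR DRE luciferase reporter; series mostly up to about 70 µM; nearly all actives have a fitted effect of over 45% in size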
In short: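 HepG2-AhR-luc (HG2L7.5c1) cells, 4000/well, were preincubated 5 h at 37C, exposed to compound in qHTS format for 24 hr at 37C, then given CellTiter-Fluor for 30 min; viability was read as fluorescence in the reporter wells.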

[11] = qHTS assay to identify small molecule antagonists of the peroxisome proliferator-activated receptor gamma (PPARg) signaling pathway - cell viability counter screen (AID 743194); also: nearly all actives have a fitted effect of over 55% in size; also: potency is read from the fitted curve at half-maximal effect
In short: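 PPARg-UAS-bla HEK293H cells were plated, rested 5 h at 37 C, then treated with compounds plus rosiglitazone (50 nM final) for 17 h at 37 C; viability was then read by CellTiter-Glo luminescence after 30 min at room temperature.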

[12] = qHTS assay for small molecule agonists of the antioxidant response element (ARE) signaling pathway - cell viability counter screen (AID 743203; calls by dose curve; also: nearly all actives have a fitted effect of over 55% in size; also: potency is read from the fitted curve at half-maximal effect)
In short: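 Cells (ARE-bla HepG2, 2,000/well) receive DMSO-dissolved compounds after a 5 hrs rest. Plates incubate 16 hrs at 37C/5% CO2. CellTiter-Glo luminescence is then recorded after 30 min at room temperature.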

[13] = qHTS assay for small molecule activators of the heat shock response signaling pathway - cell viability counter screen (AID 743209); also: nearly all actives have a fitted effect of over 50% in size; also: potency is read from the fitted curve at half-maximal effect
In short: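 Quantitative HTS format, Tox21 10K library. HeLa cells carrying an HSE-driven beta-lactamase reporter were treated 5 h at 37 C, then assessed for viability by CellTiter-Glo luminescence.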

[14] = target: Estrogen receptor (Homo sapiens) (UniProt P03372); test: qHTS assay to identify small molecule agonists of the estrogen receptor alpha (ER-alpha) signaling pathway using the BG1 cell line (AID 743079); also: nearly all actives have a fitted effect of over 20% in size; also: potency is read from the fitted curve at half-maximal effect
[15] = target: Peroxisome proliferator-activated receptor gamma (Homo sapiens) (UniProt P37231); test: qHTS assay to identify small molecule agonists of the peroxisome proliferator-activated receptor gamma (PPARg) signaling pathway (AID 743094; active = well fitted activation curve with a large enough effect in the signal ratio in the repeat runs, not every such curve was filed as active; inconclusive = weak or mixed curves, or effect the other way; inactive = no such curve, though single readings can be large or run the other way; the % refers to the signal ratio)
In short: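 Stably transfected HEK293H cells (GeneBLAzer PPARg UAS-bla) were incubated with test substances for 17 h at 37C after a 5 h pre-incubation; beta-lactamase activity was then detected by FRET substrate fluorescence.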

[16] = qHTS assay for small molecule agonists of the antioxidant response element (ARE) signaling pathway (AID 743202; active = well fitted activation curve with a large enough effect in the signal ratio in the repeat runs, not every such curve was filed as active; inconclusive = weak or mixed curves, or effect the other way; inactive = no such curve, though single readings can be large or run the other way; the % refers to the signal ratio; also: potency is read from the fitted curve at half-maximal effect)
In short: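 Read-out: LiveBLAzer B/G FRET substrate fluorescence after 2 h at room temperature, following 16 h compound treatment at 37 C of HepG2 cells carrying an ARE-driven beta-lactamase reporter.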

[17] = qHTS assay for small molecule activators of the heat shock response signaling pathway (AID 743210; active = well fitted activation curve with a large enough effect in the signal ratio in the repeat runs, with a control signal flat, not every such curve was filed as active; inconclusive = weak or mixed curves; the % refers to the signal ratio; also: series mostly up to about 63 µM)
In short: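 HSE-bla HeLa cells (beta-lactamase reporter under heat shock response elements) were exposed to compounds for 5 h at 37 C, then loaded with LiveBLAzer B/G FRET substrate for 2.5 h at room temperature before fluorescence reading.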

[18] = target: Aryl hydrocarbon receptor (Homo sapiens) (UniProt P35869); test: qHTS assay to identify small molecule that activate the aryl hydrocarbon receptor (AhR) signaling pathway (AID 743085); also: nearly all actives have a fitted effect of over 15% in size; also: potency is read from the fitted curve at half-maximal effect;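 as to activation: HG2L7.5c1 human HepG2 liver cells with stably integrated DRE-driven firefly reporter; series mostly up to about 70 µM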
In short: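 Cell line HG2L7.5c1 (human hepatoma, 20× DRE-luc). Plated, 5 h 37C, compound/DMSO added, 24 h 37C. CellTiter-Fluor 30 min 37C → fluorescence; then ONE-Glo 30 min RT → luminescence.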

[19] = target: Peroxisome proliferator-activated receptor gamma (Homo sapiens) (UniProt P37231); test: qHTS assay to identify small molecule antagonists of the peroxisome proliferator-activated receptor gamma (PPARg) signaling pathway (AID 743191; calls by dose curve; also: series mostly up to about 63 µM; nearly all actives have a fitted effect of over 30% in size)
In short: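 GeneBLAzer PPARg UAS-bla HEK293H cells carrying a UAS-driven beta-lactamase reporter were plated at 3000 cells/well, preincubated 5 h at 37C, then given compound for 17 h at 37C; LiveBLAzer B/G FRET substrate was read after 1 h at room temperature.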

Estrogen receptor (Homo sapiens), sequence (P03372 whole entry, looked up): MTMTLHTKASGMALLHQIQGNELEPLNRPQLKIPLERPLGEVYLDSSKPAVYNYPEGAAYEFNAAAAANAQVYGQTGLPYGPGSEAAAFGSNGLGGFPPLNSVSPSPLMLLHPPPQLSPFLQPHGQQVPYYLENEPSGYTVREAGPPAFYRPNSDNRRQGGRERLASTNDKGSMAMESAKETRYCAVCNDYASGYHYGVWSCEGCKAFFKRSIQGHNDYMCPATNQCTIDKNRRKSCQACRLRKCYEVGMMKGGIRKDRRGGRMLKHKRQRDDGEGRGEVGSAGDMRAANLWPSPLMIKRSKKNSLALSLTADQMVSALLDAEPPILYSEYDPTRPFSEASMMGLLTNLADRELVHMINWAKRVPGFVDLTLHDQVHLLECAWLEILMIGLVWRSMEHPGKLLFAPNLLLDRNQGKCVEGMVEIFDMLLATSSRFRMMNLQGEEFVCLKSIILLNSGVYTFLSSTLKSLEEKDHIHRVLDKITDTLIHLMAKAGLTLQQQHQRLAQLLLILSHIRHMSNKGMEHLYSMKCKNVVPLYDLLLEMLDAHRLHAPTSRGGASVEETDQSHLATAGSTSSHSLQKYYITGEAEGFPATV
Aromatase (Homo sapiens), sequence (P11511 whole entry, looked up): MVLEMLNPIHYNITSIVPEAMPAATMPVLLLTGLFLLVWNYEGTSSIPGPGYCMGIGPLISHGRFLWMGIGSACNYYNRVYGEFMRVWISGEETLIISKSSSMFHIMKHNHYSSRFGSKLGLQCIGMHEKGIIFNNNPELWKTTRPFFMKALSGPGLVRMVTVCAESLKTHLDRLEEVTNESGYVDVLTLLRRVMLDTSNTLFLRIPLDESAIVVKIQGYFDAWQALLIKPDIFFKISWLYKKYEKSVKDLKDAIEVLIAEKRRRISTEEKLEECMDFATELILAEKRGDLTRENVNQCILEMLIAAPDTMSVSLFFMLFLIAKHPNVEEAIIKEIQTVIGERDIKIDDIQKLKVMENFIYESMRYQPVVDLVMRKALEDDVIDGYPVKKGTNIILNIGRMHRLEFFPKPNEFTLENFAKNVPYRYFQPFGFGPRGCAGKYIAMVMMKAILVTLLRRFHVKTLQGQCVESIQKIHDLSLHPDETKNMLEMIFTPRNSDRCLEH
Aryl hydrocarbon receptor (Homo sapiens), sequence (P35869 whole entry, looked up): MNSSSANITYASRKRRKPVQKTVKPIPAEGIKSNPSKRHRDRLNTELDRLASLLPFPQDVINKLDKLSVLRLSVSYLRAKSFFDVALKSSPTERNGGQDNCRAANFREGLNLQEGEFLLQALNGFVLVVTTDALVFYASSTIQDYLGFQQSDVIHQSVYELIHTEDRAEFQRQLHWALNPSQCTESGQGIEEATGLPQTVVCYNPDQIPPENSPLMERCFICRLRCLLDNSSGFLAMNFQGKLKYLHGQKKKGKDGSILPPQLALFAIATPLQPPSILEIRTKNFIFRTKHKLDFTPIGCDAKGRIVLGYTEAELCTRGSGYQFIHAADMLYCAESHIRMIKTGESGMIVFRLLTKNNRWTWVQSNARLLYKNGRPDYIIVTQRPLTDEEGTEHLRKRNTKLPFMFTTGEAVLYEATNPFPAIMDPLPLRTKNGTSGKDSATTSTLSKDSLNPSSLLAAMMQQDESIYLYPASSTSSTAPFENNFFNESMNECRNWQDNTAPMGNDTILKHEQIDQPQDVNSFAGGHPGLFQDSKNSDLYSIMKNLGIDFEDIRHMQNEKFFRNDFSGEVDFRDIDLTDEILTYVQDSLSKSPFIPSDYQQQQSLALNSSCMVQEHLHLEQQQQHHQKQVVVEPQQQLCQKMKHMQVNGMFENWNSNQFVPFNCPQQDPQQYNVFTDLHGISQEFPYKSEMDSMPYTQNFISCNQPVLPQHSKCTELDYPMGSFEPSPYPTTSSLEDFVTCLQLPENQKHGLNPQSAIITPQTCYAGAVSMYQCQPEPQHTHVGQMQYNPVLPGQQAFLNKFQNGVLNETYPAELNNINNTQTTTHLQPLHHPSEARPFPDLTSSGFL
Peroxisome proliferator-activated receptor gamma (Homo sapiens), sequence (P37231 whole entry, looked up): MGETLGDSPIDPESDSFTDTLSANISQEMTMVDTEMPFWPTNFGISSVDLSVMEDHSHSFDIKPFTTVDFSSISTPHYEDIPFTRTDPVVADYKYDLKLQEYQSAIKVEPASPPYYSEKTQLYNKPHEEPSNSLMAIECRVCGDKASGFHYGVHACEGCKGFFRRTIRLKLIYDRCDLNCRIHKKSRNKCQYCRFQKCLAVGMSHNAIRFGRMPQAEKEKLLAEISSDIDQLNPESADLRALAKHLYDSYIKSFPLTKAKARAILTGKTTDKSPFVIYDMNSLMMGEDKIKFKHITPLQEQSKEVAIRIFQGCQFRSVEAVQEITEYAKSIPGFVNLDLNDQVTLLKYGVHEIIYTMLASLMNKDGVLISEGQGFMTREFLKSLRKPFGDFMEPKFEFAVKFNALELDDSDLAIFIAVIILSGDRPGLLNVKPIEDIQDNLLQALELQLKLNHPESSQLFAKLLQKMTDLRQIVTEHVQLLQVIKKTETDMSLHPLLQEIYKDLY

**Q.** For `Nc1cc(Cl)c(-c2cc(Cl)c(N)cc2Cl)cc1Cl`, which Potency [1] is on record?
**A.** 10.9 µM (active) and 8.63 µM (active)

**Q.** And the Potency [2]?
**A.** 1.53 µM (active) and 1.54 µM (active)

**Q.** What about the Potency [3] of the same molecule?
**A.** inactive

**Q.** And the Potency [4]?
**A.** 1.55 µM [inconclusive] (active) and 19.5 µM [inconclusive] (active)

**Q.** What about the Potency [5] of the same molecule?
**A.** 48.9 µM (active) and 24.5 µM (active)

**Q.** And the Potency [6]?
**A.** inactive

**Q.** What about the Potency [7] of the same molecule?
**A.** 54.4 µM (active) and 54.5 µM (active)

**Q.** What about the Potency [8] of the same molecule?
**A.** inactive

**Q.** What about the Potency (Aromatase (Homo sapiens)) of the same molecule?
**A.** 12.2 µM (active) and 15.4 µM (active)

**Q.** And the Potency [9]?
**A.** 48.5 µM (active)

**Q.** And the Potency [10]?
**A.** inactive

**Q.** What about the Potency [11] of the same molecule?
**A.** 48.9 µM (active) and 17.4 µM (active)

**Q.** And the Potency [12]?
**A.** 61.1 µM (active) and 21.7 µM (active)

**Q.** And the Potency [13]?
**A.** 24.5 µM (active)

**Q.** Which results are given for `COc1ccc(Cc2cnc(N)nc2N)cc1OC`?
**A.** Potency [1]: inactive; Potency [2]: inactive; Potency [3]: inactive; Potency [4]: inactive; Potency [5]: inactive; Potency [6]: inactive; Potency [14]: inactive; Potency [8]: inactive; Potency (Aromatase (Homo sapiens)): inactive; Potency [9]: inactive; Potency [10]: inactive; Potency [15]: inactive; Potency [11]: inactive; Potency [16]: inactive; Potency [12]: inactive; Potency [13]: inactive; Potency [17]: inactive

**Q.** With `c1ccc2cc3c(ccc4ccccc43)cc2c1` as the molecule, how does the Potency [1] read?
**A.** inactive

**Q.** And the Potency [2]?
**A.** inactive

**Q.** And the Potency [3]?
**A.** inactive

**Q.** And the Potency [5]?
**A.** inactive

**Q.** And the Potency [6]?
**A.** 55.1 µM [activator] (active) and inactive

**Q.** And the Potency [14]?
**A.** 54.6 µM (active) and 48.6 µM (active)

**Q.** What about the Potency [8] of the same molecule?
**A.** inactive

**Q.** What about the Potency (Aromatase (Homo sapiens)) of the same molecule?
**A.** inactive

**Q.** What about the Potency [9] of the same molecule?
**A.** inactive

**Q.** What about the Potency [18] of the same molecule?
**A.** 4.34 µM (active) and 6.86 µM (active)

**Q.** What about the Potency [10] of the same molecule?
**A.** inactive

**Q.** And the Potency [15]?
**A.** inactive

**Q.** And the Potency [19]?
**A.** inactive

**Q.** What about the Potency [11] of the same molecule?
**A.** inactive

**Q.** And the Potency [16]?
**A.** 6.11 µM (active)

**Q.** And the Potency [12]?
**A.** inactive

**Q.** What about the Potency [13] of the same molecule?
**A.** inactive

**Q.** What about the Potency [17] of the same molecule?
**A.** inactive

**Q.** For `CC(C)(C)c1cc(C(C)(C)C)c(O)c(C(C)(C)C)c1`, which Potency [1] is on record?
**A.** 27.3 µM (active)

**Q.** And the Potency [2]?
**A.** 27.3 µM (active)

**Q.** What about the Potency [3] of the same molecule?
**A.** 9.69 µM (active)

**Q.** And the Potency [5]?
**A.** inactive

**Q.** What about the Potency [6] of the same molecule?
**A.** inactive

**Q.** And the Potency [14]?
**A.** inactive

**Q.** And the Potency [8]?
**A.** inactive

**Q.** And the Potency [9]?
**A.** inactive

**Q.** And the Potency [18]?
**A.** inactive

**Q.** And the Potency [10]?
**A.** inactive

**Q.** And the Potency [11]?
**A.** inactive

**Q.** And the Potency [12]?
**A.** inactive

**Q.** Which results are given for `CCN1CCCC1CNC(=O)c1cc(S(=O)(=O)CC)c(N)cc1OC` (stereo not drawn)?
**A.** Potency [1]: inactive; Potency [2]: inactive; Potency [3]: inactive; Potency [4]: inactive; Potency [6]: inactive; Potency [14]: inactive; Potency [7]: inactive; Potency (Aromatase (Homo sapiens)): inactive; Potency [9]: inactive; Potency [18]: inactive; Potency [10]: inactive; Potency [15]: inactive; Potency [19]: inactive; Potency [11]: inactive; Potency [16]: inactive; Potency [12]: inactive; Potency [13]: inactive; Potency [17]: inactive

**Q.** Which results are given for `NC(Cc1ccc(Cl)cc1)C(=O)O` (stereo not drawn)?
**A.** Potency [1]: inactive; Potency [2]: inactive; Potency [3]: inactive; Potency [5]: inactive; Potency [8]: inactive; Potency (Aromatase (Homo sapiens)): inactive; Potency [9]: inactive; Potency [18]: inactive; Potency [10]: inactive; Potency [15]: inactive; ratio activity, negative = inhibition [19]: -10.6% [at 0.55 µM] (inactive); activity change, negative = cytotoxicity [11]: 2.82% [at 0.55 µM] (inactive); viability change, negative = cytotoxic [12]: 0.376% [at 0.756 µM] (inactive); activation [17]: 1.36% [at 0.55 µM] (inactive)

**Q.** Which Potency [1] does the source give for `CC(=O)OCC1=C(C(=O)O)N2C(=O)[C@@H](NC(=O)Cc3cccs3)[C@H]2SC1` here?
**A.** inactive

**Q.** What about the Potency [2] of the same molecule?
**A.** inactive

**Q.** What about the Potency [3] of the same molecule?
**A.** inactive

**Q.** What about the Potency [5] of the same molecule?
**A.** inactive

**Q.** What about the Potency [8] of the same molecule?
**A.** inactive

**Q.** And the Potency (Aromatase (Homo sapiens))?
**A.** inactive

**Q.** And the Potency [9]?
**A.** inactive

**Q.** And the Potency [18]?
**A.** inactive

**Q.** And the Potency [10]?
**A.** inactive

**Q.** And the Potency [15]?
**A.** inactive

**Q.** And the Potency [19]?
**A.** inactive

**Q.** And the Potency [11]?
**A.** inactive

**Q.** What about the Potency [12] of the same molecule?
**A.** inactive

**Q.** And the Potency [13]?
**A.** inactive

**Q.** What does the source list for `COc1nc(C)nc(Cl)c1NC1=NCCN1`?
**A.** Potency [1]: inactive; Potency [2]: inactive; Potency [3]: inactive; Potency [4]: inactive; Potency [5]: inactive; Potency [6]: inactive; Potency [14]: inactive; Potency (Aromatase (Homo sapiens)): inactive; Potency [9]: inactive; Potency [10]: inactive; Potency [15]: inactive; Potency [19]: inactive; Potency [11]: inactive; Potency [16]: inactive; Potency [12]: inactive; Potency [17]: inactive
